Source: ChEMBL document CHEMBL1961873, “Compounds: GSK PKIS; Assays: Nanosyn kinase panel” (2012)

Key:
[1] = biological target: High affinity nerve growth factor receptor (Homo sapiens) (UniProt P04629); conditions: at 1 µM;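 also: each value is the mean percent inhibition of TRKA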
[2] = biological target: BDNF/NT-3 growth factors receptor (Homo sapiens) (UniProt Q16620); conditions: at 0.1 µM
[3] = biological target: BDNF/NT-3 growth factors receptor (Homo sapiens) (UniProt Q16620); conditions: at 1 µM
[4] = biological target: NT-3 growth factor receptor (Homo sapiens) (UniProt Q16288); conditions: at 0.1 µM
[5] = biological target: NT-3 growth factor receptor (Homo sapiens) (UniProt Q16288); conditions: at 1 µM
[6] = biological target: T1, Tyrosine-protein kinase TXK (Homo sapiens) (UniProt P42681); conditions: at 0.1 µM
T1 sequence (whole entry): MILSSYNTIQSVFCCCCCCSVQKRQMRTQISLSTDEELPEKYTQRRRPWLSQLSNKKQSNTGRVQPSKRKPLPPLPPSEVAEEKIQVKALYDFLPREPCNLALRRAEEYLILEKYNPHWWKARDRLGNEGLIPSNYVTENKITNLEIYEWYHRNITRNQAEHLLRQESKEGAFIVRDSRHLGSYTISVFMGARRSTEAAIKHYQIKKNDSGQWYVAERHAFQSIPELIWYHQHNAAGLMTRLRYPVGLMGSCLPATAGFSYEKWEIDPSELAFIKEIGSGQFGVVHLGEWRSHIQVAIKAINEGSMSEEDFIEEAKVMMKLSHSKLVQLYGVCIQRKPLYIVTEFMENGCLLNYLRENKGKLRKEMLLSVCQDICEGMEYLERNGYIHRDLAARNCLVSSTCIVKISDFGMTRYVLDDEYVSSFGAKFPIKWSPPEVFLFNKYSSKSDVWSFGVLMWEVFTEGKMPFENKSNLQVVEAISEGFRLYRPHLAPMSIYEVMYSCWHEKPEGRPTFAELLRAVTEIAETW

[7] = biological target: T1, Tyrosine-protein kinase TXK (Homo sapiens); conditions: at 1 µM
[8] = biological target: Non-receptor tyrosine-protein kinase TYK2 (Homo sapiens) (UniProt P29597); conditions: at 0.1 µM;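 also: each value is a mean of the inhibition readings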
Sequence of Non-receptor tyrosine-protein kinase TYK2 (Homo sapiens) (P29597 whole entry): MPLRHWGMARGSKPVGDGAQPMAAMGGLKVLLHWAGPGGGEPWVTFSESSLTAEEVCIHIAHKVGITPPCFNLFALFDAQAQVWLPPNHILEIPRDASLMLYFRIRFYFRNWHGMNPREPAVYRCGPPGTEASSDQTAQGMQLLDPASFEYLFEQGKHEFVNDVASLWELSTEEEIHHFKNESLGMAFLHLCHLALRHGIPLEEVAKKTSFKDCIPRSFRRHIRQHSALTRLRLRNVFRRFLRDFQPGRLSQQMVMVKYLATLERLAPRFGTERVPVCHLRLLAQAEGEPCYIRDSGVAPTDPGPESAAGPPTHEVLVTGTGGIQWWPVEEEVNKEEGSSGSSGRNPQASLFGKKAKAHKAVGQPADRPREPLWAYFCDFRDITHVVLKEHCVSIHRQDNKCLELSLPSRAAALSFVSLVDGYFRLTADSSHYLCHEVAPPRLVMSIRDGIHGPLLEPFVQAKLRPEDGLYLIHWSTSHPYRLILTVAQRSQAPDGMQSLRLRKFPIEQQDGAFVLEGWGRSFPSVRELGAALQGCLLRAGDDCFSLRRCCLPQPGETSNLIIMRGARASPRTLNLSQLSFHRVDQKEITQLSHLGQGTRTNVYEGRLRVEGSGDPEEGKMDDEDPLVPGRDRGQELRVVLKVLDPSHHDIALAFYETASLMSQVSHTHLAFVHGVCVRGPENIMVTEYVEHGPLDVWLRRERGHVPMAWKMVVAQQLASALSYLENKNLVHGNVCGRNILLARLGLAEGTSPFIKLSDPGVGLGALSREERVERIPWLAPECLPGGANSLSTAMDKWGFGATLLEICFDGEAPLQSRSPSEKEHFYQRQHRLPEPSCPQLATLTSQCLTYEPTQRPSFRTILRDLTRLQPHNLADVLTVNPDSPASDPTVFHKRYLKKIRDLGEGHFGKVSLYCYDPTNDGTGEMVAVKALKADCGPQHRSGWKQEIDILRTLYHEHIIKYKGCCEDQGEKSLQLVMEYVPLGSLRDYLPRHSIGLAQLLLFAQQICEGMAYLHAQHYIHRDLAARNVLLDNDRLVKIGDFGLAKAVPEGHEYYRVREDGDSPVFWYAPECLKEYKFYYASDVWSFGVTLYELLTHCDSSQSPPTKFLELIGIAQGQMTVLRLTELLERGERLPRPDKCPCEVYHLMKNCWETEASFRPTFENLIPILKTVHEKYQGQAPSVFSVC

[9] = biological target: T2, Dual specificity protein kinase TTK (Homo sapiens) (UniProt P33981); conditions: at 1 µM;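 also: reported figures are mean TTK inhibition at 1 µM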
T2 sequence (whole entry): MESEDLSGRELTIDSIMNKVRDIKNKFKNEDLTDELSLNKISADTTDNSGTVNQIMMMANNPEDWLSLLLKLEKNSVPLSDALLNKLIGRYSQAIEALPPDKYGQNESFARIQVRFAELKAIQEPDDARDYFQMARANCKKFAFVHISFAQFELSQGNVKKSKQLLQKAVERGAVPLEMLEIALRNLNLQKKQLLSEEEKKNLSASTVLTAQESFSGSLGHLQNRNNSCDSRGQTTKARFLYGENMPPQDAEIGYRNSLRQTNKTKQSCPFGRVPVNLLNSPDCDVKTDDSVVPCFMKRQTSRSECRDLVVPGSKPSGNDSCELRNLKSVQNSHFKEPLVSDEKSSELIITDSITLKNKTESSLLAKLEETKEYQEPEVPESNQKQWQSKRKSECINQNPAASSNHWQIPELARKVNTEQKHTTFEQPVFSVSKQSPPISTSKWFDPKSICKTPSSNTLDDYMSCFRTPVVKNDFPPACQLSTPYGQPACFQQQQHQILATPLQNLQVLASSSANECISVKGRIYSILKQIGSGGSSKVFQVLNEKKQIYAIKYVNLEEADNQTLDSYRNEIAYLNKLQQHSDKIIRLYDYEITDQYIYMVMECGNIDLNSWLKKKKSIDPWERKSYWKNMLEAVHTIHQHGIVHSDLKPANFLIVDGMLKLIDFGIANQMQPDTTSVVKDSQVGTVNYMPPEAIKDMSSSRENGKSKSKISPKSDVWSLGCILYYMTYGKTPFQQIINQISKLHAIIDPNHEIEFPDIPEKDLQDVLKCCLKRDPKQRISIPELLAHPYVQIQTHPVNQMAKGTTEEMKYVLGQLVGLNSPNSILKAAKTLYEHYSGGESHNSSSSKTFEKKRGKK

[10] = biological target: T3, Aurora kinase A (Homo sapiens) (UniProt O14965); conditions: at 0.1 µM
T3 sequence (whole entry): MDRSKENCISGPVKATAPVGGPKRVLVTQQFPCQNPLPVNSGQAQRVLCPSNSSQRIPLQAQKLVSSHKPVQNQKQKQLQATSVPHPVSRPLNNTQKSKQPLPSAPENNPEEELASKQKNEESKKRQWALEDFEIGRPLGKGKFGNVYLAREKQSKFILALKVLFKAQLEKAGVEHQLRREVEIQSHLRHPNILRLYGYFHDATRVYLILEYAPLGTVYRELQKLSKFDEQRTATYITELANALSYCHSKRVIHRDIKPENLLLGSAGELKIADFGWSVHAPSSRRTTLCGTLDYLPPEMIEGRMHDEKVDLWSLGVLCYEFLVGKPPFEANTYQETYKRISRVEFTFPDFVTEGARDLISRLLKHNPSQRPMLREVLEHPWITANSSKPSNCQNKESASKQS

[11] = biological target: T3, Aurora kinase A (Homo sapiens); conditions: at 1 µM
[12] = biological target: Aurora kinase B (Homo sapiens) (UniProt Q96GD4); conditions: at 0.1 µM
[13] = biological target: Aurora kinase B (Homo sapiens) (UniProt Q96GD4); conditions: at 1 µM
[14] = biological target: T4, Aurora kinase C (Homo sapiens) (UniProt Q9UQB9); conditions: at 0.1 µM
T4 sequence (whole entry): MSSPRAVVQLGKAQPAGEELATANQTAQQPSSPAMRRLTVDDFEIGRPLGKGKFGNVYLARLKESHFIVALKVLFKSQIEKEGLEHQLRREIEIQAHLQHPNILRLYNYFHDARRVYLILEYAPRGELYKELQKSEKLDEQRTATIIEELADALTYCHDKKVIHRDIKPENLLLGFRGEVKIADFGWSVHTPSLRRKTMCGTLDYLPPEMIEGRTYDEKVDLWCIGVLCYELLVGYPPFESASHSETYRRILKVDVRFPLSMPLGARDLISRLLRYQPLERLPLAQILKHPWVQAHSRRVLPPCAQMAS

[15] = biological target: T4, Aurora kinase C (Homo sapiens); conditions: at 1 µM
[16] = biological target: Serine/threonine-protein kinase 10 (Homo sapiens) (UniProt O94804); conditions: at 0.1 µM
Sequence of Serine/threonine-protein kinase 10 (Homo sapiens) (O94804 whole entry, looked up): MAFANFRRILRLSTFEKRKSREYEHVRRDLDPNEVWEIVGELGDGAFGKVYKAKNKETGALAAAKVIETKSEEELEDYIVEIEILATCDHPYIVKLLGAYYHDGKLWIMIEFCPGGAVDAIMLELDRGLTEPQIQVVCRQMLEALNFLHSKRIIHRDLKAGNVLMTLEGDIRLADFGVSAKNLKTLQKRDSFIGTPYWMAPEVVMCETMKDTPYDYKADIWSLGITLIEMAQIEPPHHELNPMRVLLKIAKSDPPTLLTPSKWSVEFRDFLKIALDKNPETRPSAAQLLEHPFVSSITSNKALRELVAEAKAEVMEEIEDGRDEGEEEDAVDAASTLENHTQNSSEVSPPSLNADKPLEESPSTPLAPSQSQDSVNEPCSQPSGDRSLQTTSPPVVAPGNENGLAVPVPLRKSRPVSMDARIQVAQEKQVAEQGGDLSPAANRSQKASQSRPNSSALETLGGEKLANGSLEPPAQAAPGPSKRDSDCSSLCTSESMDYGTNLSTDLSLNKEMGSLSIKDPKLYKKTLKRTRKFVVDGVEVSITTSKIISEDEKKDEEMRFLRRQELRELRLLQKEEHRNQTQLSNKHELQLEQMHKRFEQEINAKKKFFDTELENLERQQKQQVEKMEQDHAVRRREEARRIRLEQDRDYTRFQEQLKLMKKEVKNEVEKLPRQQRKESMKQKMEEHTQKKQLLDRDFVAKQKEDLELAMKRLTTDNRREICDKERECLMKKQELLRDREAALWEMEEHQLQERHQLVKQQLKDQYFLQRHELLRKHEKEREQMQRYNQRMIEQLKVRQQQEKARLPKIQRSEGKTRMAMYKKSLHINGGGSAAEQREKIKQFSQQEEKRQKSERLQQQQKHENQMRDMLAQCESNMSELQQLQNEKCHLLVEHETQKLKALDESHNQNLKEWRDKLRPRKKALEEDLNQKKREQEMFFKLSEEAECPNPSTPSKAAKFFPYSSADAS

[17] = biological target: Serine/threonine-protein kinase 10 (Homo sapiens) (UniProt O94804); conditions: at 1 µM
[18] = biological target: T5, Mitogen-activated protein kinase kinase kinase kinase 2 (Homo sapiens) (UniProt Q12851); conditions: at 0.1 µM
T5 sequence (whole entry): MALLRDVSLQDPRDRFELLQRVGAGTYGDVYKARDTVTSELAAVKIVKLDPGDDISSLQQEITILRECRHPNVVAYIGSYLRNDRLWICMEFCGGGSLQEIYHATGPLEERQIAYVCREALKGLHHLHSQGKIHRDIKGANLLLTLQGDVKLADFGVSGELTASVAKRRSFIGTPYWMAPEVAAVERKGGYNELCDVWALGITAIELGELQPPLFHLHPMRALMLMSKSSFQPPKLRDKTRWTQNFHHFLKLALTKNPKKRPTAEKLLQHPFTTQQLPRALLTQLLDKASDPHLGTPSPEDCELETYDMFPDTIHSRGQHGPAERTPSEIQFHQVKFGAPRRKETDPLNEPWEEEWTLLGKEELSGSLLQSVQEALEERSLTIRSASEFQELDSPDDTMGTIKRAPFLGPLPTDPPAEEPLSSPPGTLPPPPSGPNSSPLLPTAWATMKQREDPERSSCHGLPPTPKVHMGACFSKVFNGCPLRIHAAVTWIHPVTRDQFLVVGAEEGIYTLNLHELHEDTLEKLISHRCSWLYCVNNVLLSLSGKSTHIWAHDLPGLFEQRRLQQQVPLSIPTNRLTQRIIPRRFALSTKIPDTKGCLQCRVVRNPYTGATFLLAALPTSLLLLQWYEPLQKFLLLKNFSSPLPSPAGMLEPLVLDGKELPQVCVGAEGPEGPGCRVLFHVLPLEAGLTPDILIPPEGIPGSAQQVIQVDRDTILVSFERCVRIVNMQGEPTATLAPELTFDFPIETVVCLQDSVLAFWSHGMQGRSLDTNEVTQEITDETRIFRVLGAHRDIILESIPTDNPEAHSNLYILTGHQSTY

[19] = biological target: T5, Mitogen-activated protein kinase kinase kinase kinase 2 (Homo sapiens); conditions: at 1 µM
[20] = biological target: Mitogen-activated protein kinase kinase kinase kinase 4 (Homo sapiens) (UniProt O95819); conditions: at 0.1 µM
Sequence of Mitogen-activated protein kinase kinase kinase kinase 4 (Homo sapiens) (O95819 2-1239 limits assumed): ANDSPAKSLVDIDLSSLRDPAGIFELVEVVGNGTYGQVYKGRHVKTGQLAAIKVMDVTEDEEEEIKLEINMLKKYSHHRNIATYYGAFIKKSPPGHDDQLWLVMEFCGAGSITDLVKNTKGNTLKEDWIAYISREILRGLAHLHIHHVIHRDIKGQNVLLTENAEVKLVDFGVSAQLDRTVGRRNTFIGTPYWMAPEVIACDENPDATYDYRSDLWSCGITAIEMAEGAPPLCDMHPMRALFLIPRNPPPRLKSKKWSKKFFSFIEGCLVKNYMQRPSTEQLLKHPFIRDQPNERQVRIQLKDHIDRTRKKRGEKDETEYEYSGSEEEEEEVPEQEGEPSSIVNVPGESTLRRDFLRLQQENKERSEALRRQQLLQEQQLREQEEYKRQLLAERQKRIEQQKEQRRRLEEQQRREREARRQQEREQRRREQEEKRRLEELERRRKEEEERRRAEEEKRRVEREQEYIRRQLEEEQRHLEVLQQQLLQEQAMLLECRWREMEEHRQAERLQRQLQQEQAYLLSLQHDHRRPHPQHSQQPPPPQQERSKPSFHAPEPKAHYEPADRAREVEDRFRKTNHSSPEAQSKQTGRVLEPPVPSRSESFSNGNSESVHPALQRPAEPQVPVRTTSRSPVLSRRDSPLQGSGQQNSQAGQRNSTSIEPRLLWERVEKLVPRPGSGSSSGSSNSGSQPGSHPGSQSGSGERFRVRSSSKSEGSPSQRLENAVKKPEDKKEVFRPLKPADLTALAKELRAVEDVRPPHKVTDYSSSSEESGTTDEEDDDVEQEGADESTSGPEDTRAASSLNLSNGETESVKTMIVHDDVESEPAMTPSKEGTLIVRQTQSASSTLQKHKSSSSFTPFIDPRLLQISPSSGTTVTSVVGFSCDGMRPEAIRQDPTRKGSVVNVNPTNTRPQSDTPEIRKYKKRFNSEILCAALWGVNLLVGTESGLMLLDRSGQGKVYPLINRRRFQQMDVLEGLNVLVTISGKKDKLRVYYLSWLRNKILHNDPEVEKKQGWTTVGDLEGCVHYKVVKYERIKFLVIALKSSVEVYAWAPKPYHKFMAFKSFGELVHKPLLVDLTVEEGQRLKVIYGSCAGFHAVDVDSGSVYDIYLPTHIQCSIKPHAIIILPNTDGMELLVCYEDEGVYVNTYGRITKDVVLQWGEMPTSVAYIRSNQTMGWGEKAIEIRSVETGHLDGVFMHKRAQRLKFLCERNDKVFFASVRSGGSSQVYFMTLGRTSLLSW

Sequence of High affinity nerve growth factor receptor (Homo sapiens) (P04629 33-796 limits assumed): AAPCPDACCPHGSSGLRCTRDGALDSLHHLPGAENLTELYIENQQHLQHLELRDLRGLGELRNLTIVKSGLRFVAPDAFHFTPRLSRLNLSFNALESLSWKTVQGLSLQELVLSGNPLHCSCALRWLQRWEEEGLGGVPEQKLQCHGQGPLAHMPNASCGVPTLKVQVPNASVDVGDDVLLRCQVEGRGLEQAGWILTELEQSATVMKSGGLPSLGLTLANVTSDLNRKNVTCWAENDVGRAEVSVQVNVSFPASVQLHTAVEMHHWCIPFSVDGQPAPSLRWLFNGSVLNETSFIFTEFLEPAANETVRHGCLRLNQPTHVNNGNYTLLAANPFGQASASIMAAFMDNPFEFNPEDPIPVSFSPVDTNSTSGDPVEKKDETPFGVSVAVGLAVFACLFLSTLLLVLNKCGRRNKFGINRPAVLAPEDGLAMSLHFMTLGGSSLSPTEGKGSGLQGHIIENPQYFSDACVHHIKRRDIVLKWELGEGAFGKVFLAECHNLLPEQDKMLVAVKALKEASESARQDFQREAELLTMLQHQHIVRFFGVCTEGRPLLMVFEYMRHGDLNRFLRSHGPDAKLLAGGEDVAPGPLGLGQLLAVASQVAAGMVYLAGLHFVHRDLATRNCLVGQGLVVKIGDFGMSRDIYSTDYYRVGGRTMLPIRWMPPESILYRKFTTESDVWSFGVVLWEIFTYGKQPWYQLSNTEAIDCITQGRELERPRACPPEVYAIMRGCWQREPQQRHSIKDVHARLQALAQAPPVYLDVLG
Sequence of BDNF/NT-3 growth factors receptor (Homo sapiens) (Q16620 32-822 limits assumed): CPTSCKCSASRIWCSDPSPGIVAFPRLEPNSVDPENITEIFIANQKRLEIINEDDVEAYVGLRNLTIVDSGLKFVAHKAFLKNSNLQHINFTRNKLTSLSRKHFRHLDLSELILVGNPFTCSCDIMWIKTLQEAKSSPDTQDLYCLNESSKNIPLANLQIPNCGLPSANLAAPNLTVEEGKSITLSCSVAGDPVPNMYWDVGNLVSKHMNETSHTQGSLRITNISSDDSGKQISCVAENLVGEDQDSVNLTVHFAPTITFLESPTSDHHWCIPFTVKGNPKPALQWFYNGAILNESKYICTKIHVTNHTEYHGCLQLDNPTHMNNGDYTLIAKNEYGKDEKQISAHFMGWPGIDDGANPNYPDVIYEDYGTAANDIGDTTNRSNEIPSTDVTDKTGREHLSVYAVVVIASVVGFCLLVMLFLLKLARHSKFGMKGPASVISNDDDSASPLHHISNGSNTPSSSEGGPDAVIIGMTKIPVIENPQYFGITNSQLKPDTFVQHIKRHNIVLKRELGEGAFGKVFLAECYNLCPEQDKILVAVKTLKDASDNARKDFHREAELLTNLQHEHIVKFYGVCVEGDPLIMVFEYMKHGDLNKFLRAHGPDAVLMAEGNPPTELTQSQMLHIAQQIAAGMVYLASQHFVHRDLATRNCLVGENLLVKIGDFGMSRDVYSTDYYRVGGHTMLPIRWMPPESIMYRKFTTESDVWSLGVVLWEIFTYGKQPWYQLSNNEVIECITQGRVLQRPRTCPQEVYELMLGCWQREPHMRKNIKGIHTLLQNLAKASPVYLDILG

Row | SMILES | inhibition [1] [%] | inhibition [2] [%] | inhibition [3] [%] | inhibition [4] [%] | inhibition [5] [%] | inhibition [6] [%] | inhibition [7] [%] | inhibition [8] [%] | inhibition [9] [%] | inhibition [10] [%] | inhibition [11] [%] | inhibition [12] [%] | inhibition [13] [%] | inhibition [14] [%] | inhibition [15] [%] | inhibition [16] [%] | inhibition [17] [%] | inhibition [18] [%] | inhibition [19] [%] | inhibition [20] [%]
1 | CNC(=O)c1cncc(/C=C/c2c(C)cccc2C)c1 | 0.47 | 0.05 | 0.22 | 0.47 | 1.16 | 5.71 | 35.6 | -0.15 | 5.33 | -1.77 | -0.78 | -3.36 | -3.06 | -3.26 | -9.54 | 1.24 | 10.3 | 0.91 | 4.59 | 4.81
2 | COc1cc(C)c(N(C)C(=O)CN(C)C)cc1Nc1nc(Nc2cccc(F)c2C(N)=O)c2cc[nH]c2n1 | 1.31 | 0.94 | -2.87 | 1.87 | -1.19 | -1.41 | -0.09 | 0.02 | 25.7 | -0.3 | -1.19 | -3.04 | -0.55 | -3.75 | 4.56 | 1.37 | 2.05 | 2.17 | 3.67 | 0.4
3 | C#Cc1cccc(Nc2ncnc3ccc(OCCCCNCCS(C)(=O)=O)cc23)c1 | 1.9 | 3.91 | 2.28 | 3.6 | 4.94 | 5.2 | 7.94 | -6.6 | 9.83 | -1.65 | -0.05 | -2.61 | 2.47 | -2.83 | -5.69 | 23.4 | 75.4 | 1.44 | 5.3 | 5.65
4 | O=C(Nc1n[nH]c2cc(-c3ccccc3)ccc12)C1CC1 | 4.46 | 1.46 | 6.76 | 0.77 | 7.68 | 8.18 | 17.7 | -4.71 | 6.67 | 1.71 | 13.2 | 4.05 | 3.92 | 0.96 | 9.67 | 4.04 | 19.9 | 1.56 | 4.2 | 33.6
5 | COc1cc(N2CCN(C(C)C)CC2)ccc1Nc1nc(Nc2ccc(F)cc2C(=O)NC[C@@H](O)CO)c2cc[nH]c2n1 | 1.99 | 3.32 | 5.92 | 3.35 | 4.57 | -1.48 | -0.56 | -4.74 | 82 | -1.18 | -2.23 | -2.39 | 3.15 | -2.54 | -7.09 | 6.3 | 9.7 | 1.34 | 1.33 | 4.24
6 | N#Cc1ccc(Oc2nccc(-c3c(-c4ccc(F)cc4)ncn3C3CCNCC3)n2)cc1 | 0.26 | 2.91 | 4.54 | 2.17 | 3.17 | -0.35 | 1.69 | -3.12 | 8.89 | 3.21 | 4.78 | 3.58 | 5.49 | 0.14 | 3.86 | 6.19 | 8.89 | 0.91 | 4.07 | 3.8
7 | CS(=O)(=O)CCNCc1cc(-c2cc3c(Nc4ccc(OCc5cccc(F)c5)c(Cl)c4)ncnc3s2)cs1 | 7.01 | 3.47 | 5.03 | 5.13 | 3.52 | 7.43 | 6.57 | -4.26 | 9.22 | 4.18 | 4.87 | 5.13 | 9.34 | 3.65 | 8.71 | 9.33 | 12.9 | 0.39 | 3.81 | 4.31
8 | CN(C)CCCNc1nccc(-c2c(-c3ccc(F)cc3)nn3cc(C(F)(F)F)ccc23)n1 | 2.77 | 4.65 | 0.51 | 2.89 | 2.21 | -0.89 | 0.21 | -7.47 | 8.76 | -2.9 | 6.4 | 0.91 | 6.92 | -1.31 | -0.03 | 2.34 | 7.46 | 4.09 | 7.36 | 5.21
